From PubChem BioAssay (NCATS)
Inconclusive results are not listed. Calls of active or inactive are those of the source. Calls follow the shape of the dose curve; as a rule, active = well fitted curve in the direction sought with a large enough effect; inconclusive = small, poorly fitted or top-dose-only effect, or another doubt; inactive = no such curve, though single readings can be large; an effect the other way counts as inactive or inconclusive.

Tests used:
[1] = Cell Viability - LYMP2-001 (AID 921); details: LYMP2-001 lymphoblastoid cell viability; series mostly up to 92.2 µM; also: nearly all actives have a fitted effect of over 70% in size
Summary of the method: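 Human lymphoblastoid LYMP2-001 cells, 2500 per well, in complete medium, treated 24 h at 37 C. Viability from cellular ATP by CellTiter-Glo luminescence; AC50 from Hill-equation fits of qHTS concentration-response.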

[2] = MultiTox-Fluor Cytotoxicity Assay - LYMP1-001 - Live Cells (AID 947); details: LYMP1-001 lymphoblastoid cells, live-cell protease fluorescence viability; series mostly up to 92.2 µM
[3] = MultiTox-Fluor Cytotoxicity Assay - LYMP1-003 - Dead Cells (AID 961); details: LYMP1-003 lymphoblastoid cells, dead-cell protease fluorescence; series mostly up to 92.2 µM; also: nearly all actives have a fitted effect of over 70% in size
Summary of the method: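 Human lymphoblastoid LYMP1-003 cells (2500/well) were treated with compounds for 16 hr at 37 C in complete medium. Dead-cell protease release was read by bis-AAF-R110 fluorescence (Ex/Em 485/520). AC50 came from Hill fits, normalized to DMSO and 15 uM tetraoctylammonium bromide.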

[4] = MultiTox-Fluor Cytotoxicity Assay - LYMP1-003 - Live Cells (AID 962); details: LYMP1-003 lymphoblastoid cells, MultiTox-Fluor live-cell protease fluorescence; series mostly up to 92.2 µM;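 also: cytotoxic hits lower the live-cell protease signal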
Summary of the method: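 qHTS, 1536-well; 2500 cells/well LYMP1-003; 5 hr 37 C settle; cpd 16 hr 37 C; MultiTox-Fluor reagent 60 min RT; live-cell protease fluor. 405/510; Hill-fit AC50; tetraoctylammonium bromide pos. ctrl.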

[5] = Cell Viability - LYMP2-003 (AID 965); details: LYMP2-003 lymphoblastoid cell viability; series mostly up to 92.2 µM;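 also: cells exposed to compounds for 24 h before reading; nearly all actives have a fitted effect of over 50% in size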
Summary of the method: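 Human lymphoblastoid LYMP2-003 cells, 2500/well, exposed to compounds for 24 h at 37 C in complete medium. Viability read as intracellular ATP by CellTiter-Glo luminescence; AC50 from Hill-equation fits of qHTS concentration-response data.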

[6] = Cell Viability - LYMP2-004 (AID 966); details: LYMP2-004 lymphoblastoid cell viability, qHTS; series mostly up to 92.2 µM; also: nearly all actives have a fitted effect of over 65% in size
Summary of the method: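 Cells seeded 2500/well, rested 5 hr at 37 C, dosed across a concentration series, incubated 24 hr at 37 C, then CellTiter-Glo added for 30 min at room temperature and luminescence read. Hill fitting gave AC50.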

[7] = Cell Viability - LYMP2-009 (AID 968); details: LYMP2-009 lymphoblastoid cell viability; series mostly up to 92.2 µM; also: nearly all actives have a fitted effect of over 55% in size
[8] = Cell Viability - LYMP2-011 (AID 969); details: LYMP2-011 lymphoblastoid cells viability; series mostly up to 92.2 µM; also: nearly all actives have a fitted effect of over 60% in size
Summary of the method: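 2500 cells/well, 5 hr 37 C; compound added, 24 hr 37 C; CellTiter-Glo 30 min RT; luminescence. qHTS concentration-response, Hill-equation AC50. Tetraoctylammonium bromide positive control.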

[9] = Cell Viability - LYMP2-013 (AID 970); details: LYMP2-013 lymphoblastoid cells viability; series mostly up to 92.2 µM; also: nearly all actives have a fitted effect of over 55% in size
Summary of the method: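 qHTS; 2500 lymphoblastoid cells/well; 5 hr 37 C settle; cpd 24 hr 37 C; CellTiter-Glo, 30 min RT; luminescence. AC50 = Hill fit.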

[10] = Cell Viability - LYMP2-017 (AID 972); details: LYMP2-017 lymphoblastoid cell viability; series mostly up to 92.2 µM; also: nearly all actives have a fitted effect of over 55% in size
Summary of the method: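 2500 cells/well, 5 h 37 C; cpd 24 h 37 C in complete medium; CellTiter-Glo, 30 min RT; luminescence (ATP). AC50 via Hill fit, qHTS.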

[11] = Cell Viability - LYMP2-019 (AID 973); details: LYMP2-019 lymphoblastoid cell line viability; series mostly up to 92.2 µM; also: nearly all actives have a fitted effect of over 55% in size
Summary of the method: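 Luminescent ATP read-out (CellTiter-Glo, 30 min room temperature) served as the viability measure after 24 hr treatment of lymphoblastoid cells at 37 C. Concentration-response data were fitted to the Hill equation for AC50.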

[12] = Cell Viability - LYMP2-021 (AID 974); details: LYMP2-021 lymphoblastoid cells viability; series mostly up to 92.2 µM
Summary of the method: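 Plate 2500 lymphoblastoid cells per well and incubate 5 hr at 37 C. Add compounds over a concentration range and incubate 24 hr at 37 C. Add CellTiter-Glo, wait 30 min at room temperature, read luminescence.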

[13] = Cell Viability - LYMP2-006 (AID 978); details: LYMP2-006 lymphoblastoid cell viability, qHTS; series mostly up to 92.2 µM; also: nearly all actives have a fitted effect of over 60% in size
Summary of the method: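 Human lymphoblastoid cells (LYMP2-006), 2500/well in complete medium, were treated with compound for 24 hr at 37 C. Cellular ATP was read by CellTiter-Glo luminescence after 30 min, and AC50 values came from Hill-equation fits of concentration-response data.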

[14] = Cell Viability - LYMP2-007 (AID 979); details: LYMP2-007 lymphoblastoid cell viability; series mostly up to 92.2 µM;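 also: cells exposed to compound for 24 h before reading; nearly all actives have a fitted effect of over 60% in size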
Summary of the method: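 Luminescent ATP signal (CellTiter-Glo) serves as the viability read-out after 24 hr compound treatment of lymphoblastoid cells in complete medium at 37 C. Concentration-response data were fitted to the Hill equation to give AC50 values.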

[15] = Cell Viability - LYMP2-008 (AID 980); details: LYMP2-008 lymphoblastoid cell viability, qHTS; series mostly up to 92.2 µM; also: nearly all actives have a fitted effect of over 60% in size
Summary of the method: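 qHTS, human lymphoblastoid line, 2500 cells/well; 5 hr preincubation, 24 hr compound, 37 C. CellTiter-Glo ATP luminescence. AC50 via Hill equation. Tetraoctylammonium bromide positive control.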

[16] = Cell Viability - LYMP2-010 (AID 981); details: LYMP2-010 lymphoblastoid cell viability, qHTS; series mostly up to 92.2 µM; also: nearly all actives have a fitted effect of over 55% in size
Summary of the method: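 Luminescent ATP signal (CellTiter-Glo) served as the viability read-out. Cells of the human lymphoblastoid line were treated with compound over a concentration range for 24 hours at 37 C, and AC50 values came from Hill-equation modeling.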

[17] = Cell Viability - LYMP2-012 (AID 982); details: LYMP2-012 lymphoblastoid cell viability qHTS; series mostly up to 92.2 µM
[18] = Cell Viability - LYMP2-016 (AID 984); details: LYMP2-016 lymphoblastoid cell viability, qHTS; series mostly up to 92.2 µM; also: nearly all actives have a fitted effect of over 55% in size
Summary of the method: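 Human lymphoblastoid LYMP2-016 cells, 2500 per well, treated with compounds for 24 h at 37 C. Viability read as intracellular ATP by CellTiter-Glo luminescence after 30 min at room temperature; AC50 from Hill fits of concentration-response.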

[19] = Cell Viability - LYMP2-018 (AID 985); details: LYMP2-018 lymphoblastoid cells, viability (qHTS); series mostly up to 92.2 µM;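 also: compound exposure lasted 24 hr at 37 °C; nearly all actives have a fitted effect of over 50% in size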
Summary of the method: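 Luminescent ATP signal (CellTiter-Glo, read after 30 min at room temperature) reports viable cells after 24 hr compound treatment at 37 C. Concentration-response data were fitted to the standard Hill equation for AC50.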

[20] = qHTS assay for cell viability of the p53RE-bla HCT-116 cell line (AID 743292); details: p53RE-bla HCT-116 viability, ATP luminescence, 16 h; series mostly up to 95 µM; also: nearly all actives have a fitted effect of over 55% in size
Summary of the method: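 Compound-exposed HCT-116 (p53RE-bla) cells, 4,000 per well, were kept 16 h at 37 C following a 5 h preincubation. Cell number was estimated from total ATP by CellTiter-Glo luminescence read after 30 min at room temperature.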

Measured: Potency

Cc1ccccc1O
inactive: [1] | [2] | [3] | [4] | [5] | [6] | [7] | [8] | [9] | [10] | [11] | [12] | [13] | [14] | [15] | [16] | [17] | [18] | [19] | [20]
